Laboratory results as given in PubChem BioAssay AID485297 (National Center for Advancing Translational Sciences (NCATS), 2010).
The campaign covered roughly 320,000 compounds. About 9,100 (2.8%) were called active. Another 3% or so got no clear call; they are omitted. Calls come from the whole dose curve; as a rule, active = well fitted activation curve with a large enough effect; inconclusive = small, poorly fitted or top-dose-only effect; inactive = no such curve, though single readings can be large or run the other way. Many of the other results were omitted from the sample, so actives are more common in it than they were.

Assay: qHTS Assay for Rab9 Promoter Activators; note: nearly all actives have a fitted effect of over 60% in size; for activation, negative = inhibition: % of control where 0% means no effect
Settings: Huh7 Rab9 promoter-luciferase reporter, luminescence, 24 h; series mostly up to 9.22 µM
In short: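 Huh7 cells stably carrying Rab9 promoter–luciferase reporter, plated 1500 cells/well, compound added after 2 h and incubated 24 h at 37 °C; luciferase luminescence then read after 10 min with detection reagent.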
Potency is the fitted concentration of half-maximal effect.

Potency, active:
O=C(Nc1ccc(Cl)cc1)c1ccsn1 1780 nM, Cc1occc1C(=O)Nc1nnc(C2CCCCC2)s1 2820 nM, O=[N+]([O-])c1ccc2nc(-c3ccccn3)[nH]c2c1 2510 nM, Cn1ccnc1SCC(=O)Nc1ccc2c(c1)OCCO2 2510 nM, COc1cccc(C(=O)Nc2cc3c(cc2Br)OCCCO3)c1 2820 nM, O=C(NNC(=S)Nc1ccc(Br)cc1Cl)c1ccco1 2820 nM, CC(C)Sc1ncnc2c1cnn2-c1ccccc1 1000 nM, Cc1sc(NC(=O)c2ccc3ncsc3c2)c(C(N)=O)c1C 1580 nM, Cc1ccc(NC(=O)c2cc3ccccc3o2)cc1 3980 nM, O=[N+]([O-])c1cccc(/C=N/Nc2ncc(Br)cn2)c1 2820 nM, CCN(CC)C(=O)c1sc2nc(-c3ccccc3)ccc2c1N 1780 nM, C/C(=N\NC(=O)c1nc(C)cc(C)n1)c1ccccc1 1780 nM, COc1cc(SC)ccc1C(=O)Nc1cc(C)ccn1 3550 nM, CC(C)(C)c1csc(NC2=NS(=O)(=O)c3ccccc32)n1 1260 nM

Potency, inactive:
CCOC(=O)c1ccc(NC2Nc3cc(C)nn3S2)cc1 (centres undefined), COc1cc(OC)c(N2CC(C(=O)Nc3cc(Cl)ccc3N3CCOCC3)CC2=O)cc1Cl (centres undefined), O=C(CNC(=O)c1ccccc1Br)NCCSc1ccc(Br)cc1, Cc1nn(Cc2ccccc2)c(C)c1C(=O)N1CCN(CC(=O)Nc2ccccc2Cl)CC1, COc1cccc(CNC(=O)COC(=O)CN2C(=O)NC3(CCCCC3C)C2=O)c1 (centres undefined), O=C(Nc1cccnc1)c1cccc(S(=O)(=O)N2CCCC2)c1, CC(OC(=O)c1ccccc1NCCO)C(=O)Nc1ccnn1C(C)C (centres undefined), Cc1ccc(S(=O)(=O)N2CCC(C(=O)NCC3CCCO3)CC2)cc1 (centres undefined), Cc1noc(C)c1COc1ccc(C(=O)NCCOc2ccccc2)cc1, O=C(CCNS(=O)(=O)c1ccccc1)NCCSc1ccc(Br)cc1, CCOc1ncccc1C(=O)Nc1ccc(S(=O)(=O)Nc2nc(C)cc(C)n2)cc1, CCn1c(SCC(=O)Nc2nccs2)nnc1-c1ccco1, Cc1ccc(C)c(NC(=O)COC(=O)CSc2ccccc2)c1, COc1cc2ccccc2cc1C(=O)Nc1ccncc1, Cc1cc2nc(C)n(CCCNC(=O)Nc3ccccc3)c2cc1C, CC(=O)Nc1ccc(NC(=O)COC(=O)c2ccccc2C(=O)c2ccccc2)cc1, O=C(Nc1ccccc1N1CCCCC1)c1ccc2nccnc2c1, CC(=O)O[C@H]1c2ccccc2-c2ccccc2[C@@H]1OC(C)=O, Cc1ccc(-c2csc(NC(=O)C3=COCCO3)n2)cc1C, CC(=O)Nc1cc2ccc(OC(C)=O)cc2oc1=O, CCCCNC(=O)OCCSCCS(=O)(=O)c1ccc(Cl)cc1, CN(C)C(CNC(=O)c1cccc(C#N)c1)c1ccco1 (centres undefined), O=S(=O)(NC1CCN(S(=O)(=O)c2ccc3c(c2)OCCO3)CC1)c1c(F)cccc1F, Cc1cccc(C)c1NC(=O)COC(=O)c1c(C)nn(-c2ccccc2)c1C, COc1ccc2c(c1)c(C(=O)N/N=C/c1cccs1)c(C)n2C, CCn1nc(C(=O)Nc2ccc(N3CCOCC3)cc2)c2ccccc2c1=O, COc1ccc(C(=O)NCc2ccc(C)cc2)cc1S(=O)(=O)N1CCCC1, CC(C)N(Cc1nnc(-c2ccccc2Br)o1)C(=O)c1cc(Cl)nc2ccccc12, O=C(O)c1ccc2c(c1)C(=O)N(c1ccc(/C=C/C(=O)c3ccccc3)cc1)C2=O, CCOC(=O)Cn1nnnc1C, CC(C)c1ccc(N2CCN(C(=O)c3ccccc3NC(=O)/C=C(\C(=O)O)c3ccccc3)CC2)cc1, O=C(COC(=O)c1ncc(Cl)c(Cl)c1Cl)NCc1ccccc1, CCN(CC)CCn1c2c(c(SCC(=O)Nc3nc4ccccc4s3)nc1=O)CCCC2, COc1ccc(CNC(=O)COC(=O)c2c(C)nn(-c3ccccc3)c2C)cc1OC, Nc1ncnc2c1c(I)cn2[C@@H]1C[C@H](N)[C@@H](O)[C@H]1O, O=c1c2ccccc2c(-c2ccc(F)cc2)nn1-c1ccc(C(F)(F)F)cc1, O=[N+]([O-])c1ccccc1SNc1ccccn1, C=CCn1c(=NC(=O)c2ccc(S(=O)(=O)N3CCCC3)cc2)sc2cc(NC(C)=O)ccc21, Cc1c(C(=O)Nc2cccc(-c3nnc4n3CCCCC4)c2)oc2ccccc12, Cc1ccc(SCCC(=O)Nc2cc(C)on2)cc1, Cc1ccc(O)c(CNc2nc3ccccc3[nH]2)c1, COc1cccc(NC(=O)c2cc(S(=O)(=O)N3CCc4ccccc43)cn2C)c1, CCOc1ccc(NS(=O)(=O)c2ccc(Cl)c(C(=O)N(C)Cc3cccnc3)c2)cc1, COc1cc(C#Cc2ccc3cc(CCCO)oc(=O)c3c2)cc(OC)c1, CCC1(C)CC(=O)NC1=O (centres undefined), Cc1ccc(C(=O)CNc2ccc(F)cc2)cc1, COc1ccc(C(=O)COC(=O)c2ccc([N+](=O)[O-])s2)cc1OC, COc1ccc(CCNC(=O)COc2ccc3c(c2)OCO3)cc1, O=C(CSc1nnc(CN2CCCC2)n1-c1ccc(F)cc1)c1ccc2c(c1)OCO2, COc1cccc(C(=O)Nc2ccc(N3CCN(C(=O)c4ccco4)CC3)cc2)c1, Cc1ccc(NC(=O)C(c2ccccc2)N2CCN(C(=O)c3ccco3)CC2)cc1 (centres undefined), O=C(CN1CCCCC1)NC(=O)Nc1ccccc1F, CCC(=O)c1c[nH]c(C(=O)NCC2CCCO2)c1 (centres undefined), O=C(CCCCO)c1ccc(O)c(Cl)c1

activation, negative = inhibition, inactive:
CC(=O)/C(C)=N/O 3.38% [at 46.1 µM]
